BCLXL inh – Bcl-xL (human) inhibition; Q07817; GST-Bcl-xL / FITC-Bim BH3 peptide fluorescence polarization; inhibition, % at 10.9 µM; hit rate 0.7% among 320,000; AID 2129;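 active = inhibition above the mean of all tested compounds plus 3 SD, cutoff set per campaign, cut at about 30% in these data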;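 note: 0% = DMSO wells and 100% = unlabeled Bim-BH3 peptide competitor; inhibitors lower millipolarization by displacing the labeled peptide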
Target sequence (Q07817 whole entry, looked up): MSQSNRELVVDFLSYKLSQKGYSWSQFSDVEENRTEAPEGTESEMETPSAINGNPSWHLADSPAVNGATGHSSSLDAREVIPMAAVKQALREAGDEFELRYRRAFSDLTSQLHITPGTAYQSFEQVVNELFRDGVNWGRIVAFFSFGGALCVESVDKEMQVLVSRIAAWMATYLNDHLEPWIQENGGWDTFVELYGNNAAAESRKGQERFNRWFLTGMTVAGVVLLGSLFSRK
GLD-1 RNA inh – GLD-1-TGE RNA interaction inhibition (C. elegans); Q17339; purified GLD-1 + fluorescein TGE RNA, fluorescence polarization; inhibition, % at 5.96 µM; hit rate 0.44% among 320,000; AID 2280;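 active = percent inhibition above a per-plate cutoff, the plate mean of test compounds plus 3 SD, cut at about 30% in these data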;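 note: 0% = DMSO wells with GLD-1 and probe and 100% = wells lacking GLD-1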
Target sequence (Q17339 whole entry, looked up): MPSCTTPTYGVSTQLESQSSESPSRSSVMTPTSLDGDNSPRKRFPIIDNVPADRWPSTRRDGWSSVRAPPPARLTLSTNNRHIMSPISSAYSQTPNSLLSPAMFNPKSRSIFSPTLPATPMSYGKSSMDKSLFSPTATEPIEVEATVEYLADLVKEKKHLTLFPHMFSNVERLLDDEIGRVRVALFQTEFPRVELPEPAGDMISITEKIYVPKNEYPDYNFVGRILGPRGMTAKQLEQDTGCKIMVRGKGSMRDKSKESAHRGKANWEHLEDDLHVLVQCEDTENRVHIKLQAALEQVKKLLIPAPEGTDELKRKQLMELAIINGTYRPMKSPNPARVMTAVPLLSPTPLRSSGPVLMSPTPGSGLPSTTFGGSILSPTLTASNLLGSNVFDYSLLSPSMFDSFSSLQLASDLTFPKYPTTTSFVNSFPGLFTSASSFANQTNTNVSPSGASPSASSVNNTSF
EBV gp42 block – EBV gp42 inhibition. inhibition, % (tested at 21.74 µM). Fluorescence polarization binding assay, mP read-out. AID 1085. hit rate 0.42% among 220,000. Q1HVG2; in the data active = inhibition above about 50%
E coli Lon inh – inhibitors of E. coli Lon protease | P0A9M0 | purified E. coli Lon protease, fluorescence polarization | inhibition, % at 7.94 µM | hit rate 0.42% among 360,000 | AID 602123; in the data active = inhibition above about 13%, passing the limit was not always enough;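 note: 0% = enzyme with probe and DMSO and 100% = no enzyme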
MEX-5 binding – C. elegans MEX-5 TCR-2 RNA binding activity; Q9XUB2; MEX-5/FITC-TCR2 RNA binding, fluorescence polarization; active compounds read low; activity score (negative = inhibition of binding), % at 10 µM; hit rate 0.38% among 300,000; AID 1832;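 active = inhibition past about -25% in most replicates, and total fluorescence under double the plate's negative control median, limit read from the data; inconclusive = replicates evenly split on the limit, or fluorescence at least double controls; inactive = too little inhibition in most replicates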;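 note: 0% = DMSO and -100% = 5 µM competing unlabeled TCR2 RNA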
MCL1 BIM primary – disrupts human MCL1 binding to BIM-BH3 peptide; Q07820; GST-MCL1 / FITC-Bim-BH3 fluorescence polarization; inhibition, % at 10.9 µM; hit rate 0.68% among 320,000; AID 2057;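 active = inhibition above the mean inhibition of all tested compounds plus 3 SD, set per campaign, cut at about 40% in these data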;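 note: 0% = DMSO wells and 100% = unlabeled Bim-BH3 peptide control; higher means more loss of mP so more displacement of Bim peptide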
BCLXL inh confirm – Bcl-xL (human) inhibition, MCL1 counter-screen confirmation; shares compounds with MCL1 BIM primary; GST-Bcl-xL / FITC-Bim BH3 peptide FP binding; inhibition, % at 10.9 µM; hit rate 54% among 1,700; AID 2166;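 active = inhibition above a cutoff equal to the mean inhibition of all tested compounds plus 3 SD, cut at about 30% in these data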;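 note: 0% = DMSO wells and 100% = unlabeled Bim BH3 control peptide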
MCL1 inh confirm – MCL1-BIM-BH3 interaction inhibition, confirmation; inhibition, % at 10.9 µM; GST-MCL1 / FITC-Bim-BH3 fluorescence polarization; shares compounds with MCL1 BIM primary; hit rate 61% among 1,700; AID 2168;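 active = inhibition above the average of all tested compounds plus 3 SD, cut at about 40% in these data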;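 note: 0% = DMSO wells and 100% = unlabeled Bim-BH3 control peptide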
The depositor's hits bear a star; ? = inconclusive; . = not tested or not shown; + = active, no number. In the library only some 1.5% were active in any assay of this set; here they are far more common.

SMILES | BCLXL inh | GLD-1 RNA inh | EBV gp42 block | E coli Lon inh | MEX-5 binding | MCL1 BIM primary | BCLXL inh confirm | MCL1 inh confirm
O=C(NCc1ccc(OC(F)(F)F)cc1)c1cccc2c1C(=O)c1ccc(N3CCCCC3)cc1S2(=O)=O | . | 0 | . | -3 | . | . | . | .
O=c1c2c(ncn2C2CCCC2)n(Cc2ccccc2)c(=O)n1CCOc1ccc(Br)cc1 | -2 | -3 | -37 | -8 | 3 | 53* | 17 | 18
Cc1cc(/C=C\c2ccc3cc(N(C)C)ccc3[n+]2C)c(C)n1-c1ccccc1 | 54* | 139* | . | -5 | . | 132* | 41* | 101*
Cc1cc(-n2c(=O)c(C#N)cc3c(=O)n4ccccc4nc32)no1 | 43* | 17 | 35 | -1 | -15 | 56* | 45* | 58*
CC(=O)Nc1ccc(NC(=O)C(C)OC(=O)C2CCCCC2)cc1 (configuration not stated) | 18 | 21 | . | 17 | . | 151* | 2 | 9
CC1(C)Cc2cccc(OCC(=O)NCCc3ccc(S(N)(=O)=O)cc3)c2O1 | 35* | 21 | . | -20 | . | 195* | -3 | -6
CCCc1cc(=O)oc2c3c(c(Cl)cc12)OCN(CCCO)C3 | 76* | 48* | . | . | -2 | 89* | 55* | 82*
O=Cc1c[nH]c2cccc(OCc3ccccc3)c12 | . | . | . | 0 | . | . | . | .
CCCN1C(=O)/C(=c2\sc3nc(=O)c(Cc4ccc(C)cc4)nn3c2=O)c2ccccc21 | 10 | -2 | -8 | -9 | 1 | 17 | . | .
Cc1occc1-c1nnc(SCC(=O)c2ccc(Cl)cc2)n1C | 1 | 3 | -6 | -6 | -2 | -4 | . | .
COc1ccccc1NC(=O)N1CCc2[nH]c3ccc(F)cc3c2C1 | 52* | 51* | 8 | 4 | -2 | 50* | 14 | 20
Cc1cc(O)c(C(C)C)cc1N=Cc1ccccc1[N+](=O)[O-] | . | . | . | 6 | . | . | . | .
O=C(N/N=C/c1sc(=O)[nH]c1-[n+]1ccccc1)c1ccccc1[O-] | 44* | 28 | 41 | 1 | -23 | 55* | 46* | 64*
N#Cc1cccc(-c2csc(C(O)(c3ccccc3)C(F)(F)F)n2)c1 (configuration not stated) | . | . | . | 7 | . | . | . | .
O=Nc1c(O)[nH]c2ccc(Cl)c(Cl)c12 | . | . | . | 2 | . | . | . | .
COCCNC(=O)C1(C)CCCN(Cc2cc(-c3ccccc3)on2)C1 (configuration not stated) | . | . | . | 5 | . | . | . | .
O=C(O)c1cc(O)c2c(c1)C(=O)c1cccc(O)c1C2=O | 114* | 89* | 46 | 29 | -28* | 147* | 118* | 144*
COc1ccc(C=NCCc2ccc(OC)c(OC)c2)cc1OC | . | . | . | -13 | . | . | . | .
O=C(O)C1=C[C@H](c2coc3ccccc3c2=O)C[C@H](OCCCCO)O1 | 9 | 16 | -16 | 6 | -2 | 59* | 13 | 7
Cc1cc(C(=O)Nc2ccc(Cl)cc2)n(-c2ccccc2)n1 | 3 | -4 | . | 3 | 2 | 6 | . | .
COC(=O)C1=C(C)N(CC(C)C)C(=O)/C1=C\c1cccs1 | 3 | 2 | 6 | 4 | -2 | 2 | . | .
CCOC(=O)C1=C(C)NC2=C(C(=O)CC(C)(C)C2)C1c1cccc(C)n1 (configuration not stated) | 3 | 5 | -1 | 1 | -1 | 2 | . | .
CCN1CCc2c(sc(N)c2C#N)C1 | 58* | -52 | -4 | -30 | -8 | 59* | 47* | 40*
CCOC(=O)c1cc2n(c1/N=C/N(C)C)-c1ccccc1C2=O | 192* | 169* | 151* | 7 | ? | + | 186* | +
C=CCOC(=O)C1=C(C)Nc2ncnn2C1c1cc(Br)ccc1F (configuration not stated) | 6 | 1 | -19 | -1 | 2 | 6 | . | .
SMILES | BCLXL inh | GLD-1 RNA inh | EBV gp42 block | E coli Lon inh | MEX-5 binding | MCL1 BIM primary | BCLXL inh confirm | MCL1 inh confirm
CC(NC(=O)NC(=O)c1cccc([N+](=O)[O-])c1)C1CC1 (configuration not stated) | . | . | . | 7 | 2 | . | . | .
Cc1cc(C)n(-c2nc3ccccc3nc2Nc2ccc3[nH]c(=O)[nH]c3c2)n1 | 79* | 65* | -15 | -7 | -3 | 54* | 43* | 36
CCOC(=O)C1Nc2ccc(C(=O)O)cc2C2C=CCC12 (configuration not stated) | 37* | 10 | . | 3 | -18 | 89* | 32* | 48*
CC(NS(=O)(=O)OCC(Cl)(Cl)Cl)c1ccc(C(C)(C)C)cc1 (configuration not stated) | 3 | 14 | . | 5 | -1 | 0 | . | .
C/C(=N/NC(=O)c1cc2ccccc2cc1O)C1C(=O)c2ccccc2C1=O | 14 | 0 | -9 | -5 | 2 | 41* | 7 | 41*
O=C(CSc1nnc(Cc2ccccc2)c(=O)[nH]1)Nc1ccccc1 | 5 | 9 | . | 4 | -2 | 6 | . | .
O=C(CCc1ccccc1)Oc1ccccc1[N+](=O)[O-] | 7 | 3 | . | . | 0 | 73* | 3 | -1
C=CCSc1nnc(NC(=O)CCN2C(=O)C3CC=CCC3C2=O)s1 (configuration not stated) | 85* | 77* | . | -8 | . | + | 3 | -5
O=C(CNC(=O)COc1ccccc1)NCCN1CCOCC1 | -1 | 3 | . | 0 | . | -3 | . | .
COc1ccc(C(=S)N2CCN(c3ccccc3C)CC2)cc1OC | . | . | . | -7 | . | . | . | .
CCC1=NNc2cccc3c(OC)ccc1c23 | 116* | 11 | -1 | . | -1 | 126* | 45* | 38
O=S(=O)(Nc1nc2ccccc2nc1-[n+]1cccc(N=C([O-])c2ccccc2Cl)c1)c1ccccc1 | 71* | 13 | 74* | . | -9 | 84* | 60* | 90*
Cc1cccc(C)c1NC(=S)N(Cc1ccccc1)Cc1cccnc1 | 0 | -3 | 8 | 6 | 2 | 2 | . | .
Nc1c(Cl)ncnc1N/N=C/c1ccccn1 | 15 | 19 | 3 | . | . | 23 | . | .
O=C1/C(=C2\C(=O)N(Cc3ccc(F)cc3)c3ccccc32)SC(=S)N1CCS(=O)(=O)O | 21 | -4 | . | -4 | -10 | 43* | 23 | 39
Cn1nc(-c2ccccc2)c2nc3ccccc3nc21 | 56* | -13 | 126* | -5 | ? | 55* | 102* | 111*
CCCOc1ccc(/C(CC)=N/NC(=O)C2(C)CC2(Br)Br)cc1 (configuration not stated) | 97* | 112* | -20 | 5 | -2 | 112* | 7 | 0
CCOC(=O)C1CCCN(C(=O)c2cc3c(OC)c(OC)c(OC)cc3[nH]2)C1 (configuration not stated) | -4 | -5 | . | -1 | -1 | 0 | . | .
CC(C)(CCc1ccccn1)C(=O)CCCc1ccccn1 | . | . | . | 6 | . | . | . | .
Cc1ccc([N+](=O)[O-])cc1-c1ccc(/C=C(\C#N)c2[nH]nc(N)c2C#N)o1 | 9 | 7 | 60* | -10 | . | 49* | 54* | 84*

Compound activity from PubChem.
